This note sets out measurements from PubChem BioAssay (Tox21).

Values without a mark were called inactive. Results filed as inconclusive are left out. Activity calls are given as the source filed them. Unless noted, calls follow the shape of the full dose curve.

A short description of assay [1]: qHTS assay to identify small molecule antagonists of the sonic hedgehog signaling (Shh) pathway (AID 1259369). Also: nearly all actives have a fitted effect of over 45% in size. Also: potency is read from the fitted curve at half-maximal effect. The procedure, abridged:
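NIH/3T3-derived Gli1-Luc reporter cells plated 4 h, dosed with compound, then stimulated with conditioned medium for 24 h at 37 C. Firefly luciferase luminescence read after 30 min with detection reagent at room temperature.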
In general terms: In qHTS, concentration-response curves come from the screen itself.

The target in assay [2] is Estrogen receptor beta (Homo sapiens) (UniProt Q92731). Description: qHTS assay to identify small molecule agonists of the estrogen receptor beta (ER-beta) signaling pathway (AID 1259377; active = well fitted activation curve with a large enough effect in the signal ratio in the repeat runs, not every such curve was filed as active; the % refers to the signal ratio). The procedure, abridged: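 Read-out: beta-lactamase FRET fluorescence. Cell line: ER-beta-UAS-bla HEK293T in 2% charcoal-stripped FBS. Exposure: 16 hr at 37C. Substrate step: 2 h at room temperature.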
Estrogen receptor beta (Homo sapiens), sequence (Q92731 whole entry, looked up): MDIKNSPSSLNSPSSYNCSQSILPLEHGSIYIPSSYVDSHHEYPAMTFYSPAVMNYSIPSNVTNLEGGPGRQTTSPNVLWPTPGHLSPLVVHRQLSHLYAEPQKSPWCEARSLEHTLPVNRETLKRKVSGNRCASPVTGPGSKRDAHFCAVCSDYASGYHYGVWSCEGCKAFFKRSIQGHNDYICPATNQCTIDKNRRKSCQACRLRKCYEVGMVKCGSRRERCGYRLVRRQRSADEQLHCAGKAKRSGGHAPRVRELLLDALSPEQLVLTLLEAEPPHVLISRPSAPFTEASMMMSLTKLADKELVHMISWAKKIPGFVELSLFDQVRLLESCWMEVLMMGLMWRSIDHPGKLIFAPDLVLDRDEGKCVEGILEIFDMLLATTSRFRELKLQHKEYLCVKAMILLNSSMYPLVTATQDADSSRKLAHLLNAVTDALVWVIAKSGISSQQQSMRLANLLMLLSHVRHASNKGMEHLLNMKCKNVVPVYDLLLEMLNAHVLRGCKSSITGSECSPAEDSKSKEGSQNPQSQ

Assay [3] in a line: qHTS assay to identify small molecule agonists of the androgen receptor (AR) signaling pathway in the presence of an antagonist - cell viability counter screen (AID 1259379; active = well fitted curve in the direction sought with a large enough effect in the repeat runs; an effect the other way counts as inactive or inconclusive;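 also: MDA-kb2 human breast cancer cells carrying an MMTV luciferase reporter; series mostly up to about 92 µM; nearly all actives have a fitted effect of over 25% in size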). The procedure, abridged: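 MDA-kb2 cells (MMTV-luciferase, AR/GR), 3,000/well, 5 h attachment, then 3.0 µM nilutamide (final) and compounds at 15 concentrations. Viability by CellTiter-Fluor fluorescence after 16 h at 37 °C, 0% CO2, in the reporter wells.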

Assay [4] in a line: qHTS assay to identify small molecule agonists of the estrogen receptor beta (ER-beta) signaling pathway - cell viability counter screen (AID 1259380; active = well fitted curve in the direction sought with a large enough effect in the repeat runs; an effect the other way counts as inactive or inconclusive; also: nearly all actives have a fitted effect of over 30% in size; also: potency is read from the fitted curve at half-maximal effect). The procedure, abridged: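 ER-beta-UAS-bla HEK293T cells in medium with 2% charcoal-stripped FBS, pre-incubated 6 hr, then treated 16 hr at 37C. Cytotoxicity read in the same wells by CellTiter-Glo luminescence after 30 min at room temperature.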

Assay [5] can be described thus: qHTS assay to identify small molecule antagonists of the estrogen receptor beta (ER-beta) signaling pathway - cell viability counter screen (AID 1259382; active = well fitted curve in the direction sought with a large enough effect in the repeat runs; an effect the other way counts as inactive or inconclusive; also: nearly all actives have a fitted effect of over 55% in size; also: potency is read from the fitted curve at half-maximal effect; as to activity change, negative = cytotoxicity: series mostly up to about 92 µM). The procedure, abridged: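 ER-beta-UAS-bla HEK293T cells in 2% charcoal-stripped FBS medium, treated with compound plus 1 nM 17-beta-estradiol for 16 h at 37C. Viability read by CellTiter-Glo luminescence after 30 min at room temperature in the same wells.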

Assay [6] concerns the target Estrogen receptor (Homo sapiens) (UniProt P03372). As to the kind of experiment: qHTS assay to identify small molecule agonists of the estrogen receptor alpha (ER-alpha) signaling pathway in the presence of an antagonist (AID 1259383). Also: top concentration of the series differs between compounds; nearly all actives have a fitted effect of over 15% in size. The procedure, abridged:
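VM7Luc4E2 cells express endogenous full-length ER-alpha with an ERE-luciferase reporter and were hormone-deprived for 5 days. Compounds at 15 concentrations were added with 10.0nM ICI-182,780 for 22hr at 37C. Luminescence was read with ONE-Glo.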

The nature of assay [7]: qHTS assay to identify small molecule agonists or antagonists of the thyroid stimulating hormone receptor (TSHR) signaling pathway - wild type cell line counter screen (AID 1259384). The procedure, abridged:
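Wild-type Hek293 cells, 800/well, 18 h at 37C, then compound with Ro20-1724 for 30 min RT. cAMP by HTRF (cAMP-d2/anti-cAMP cryptate), 1 h RT, fluorescence read. 15 concentrations, triplicates.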

Assay [8] concerns the target Thyrotropin receptor (Homo sapiens) (UniProt P16473). Description: qHTS assay to identify small molecule antagonists of the thyroid stimulating hormone receptor (TSHR) signaling pathway (AID 1259385). Also: nearly all actives have a fitted effect of over 20% in size. A digest of the protocol: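 TSHR-HEK293 cells (800/well) plated 18 h, then compounds with Ro20-1724 and TSH at 1.5 ng/mL final, 30 min at room temperature. cAMP quantified by HTRF (cAMP-d2/anti-cAMP-cryptate, 1 h); 15 concentrations in triplicate.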

The target of assay [9] is Progesterone receptor (Homo sapiens) (UniProt P06401). As to the kind of experiment: qHTS assay to identify small molecule agonists of the progesterone receptor (PR) signaling pathway (AID 1346784). Also: nearly all actives have a fitted effect of over 30% in size. A digest of the protocol:
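Compounds were tested for PR agonism in HEK 293T cells bearing a beta-lactamase gene under UAS control. Treatment lasted 16 hr at 37C; signal came from fluorescence of a FRET substrate.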

Assay [10] shares this target. Description: qHTS assay to identify small molecule antagonists of the progesterone receptor (PR) signaling pathway (AID 1346795; active = well fitted inhibition curve with a large enough effect in the signal ratio in the repeat runs, not every such curve was filed as active; the % refers to the signal ratio). A digest of the protocol:
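In HEK293T cells bearing the PR-UAS-bla reporter, compound effects on promegestone-driven (1 nM) beta-lactamase expression are assessed after 16 hr using a fluorescent FRET substrate incubated 2 hr at room temperature.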

A short description of assay [11]: qHTS assay to identify small molecule antagonists of the progesterone receptor (PR) signaling pathway - cell viability counter screen (AID 1346798; active = well fitted curve in the direction sought with a large enough effect in the repeat runs; an effect the other way counts as inactive or inconclusive; also: series mostly up to about 92 µM; nearly all actives have a fitted effect of over 50% in size). The procedure, abridged:
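Following a 4 hr attachment, PR-UAS-bla HEK293T cells in charcoal-stripped FBS medium were exposed to compounds with R5020 for 16 hr; CellTiter-Glo was added and luminescence read after 30 min at room temperature.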

Assay [12] is described as follows: qHTS assay to identify small molecule antagonists of the TGF-beta/Smad signaling pathway - cell viability counter screen (AID 1346824; active = well fitted curve in the direction sought with a large enough effect in the repeat runs; an effect the other way counts as inactive or inconclusive; also: nearly all actives have a fitted effect of over 50% in size). The procedure, abridged: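 SBE-bla HEK 293T cells, incubated overnight, then compound plus 0.25 ng/mL TGF-beta1 (stock added) for 5 hr at 37 C. Viability was read in the same wells by CellTiter-Glo luminescence after 30 min at room temperature.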

Assay [13] is described as follows: qHTS assay to identify small molecule agonists of the TGF-beta/Smad signaling pathway - cell viability counter screen (AID 1346829; active = well fitted curve in the direction sought with a large enough effect in the repeat runs; an effect the other way counts as inactive or inconclusive; also: top concentration of the series differs between compounds; nearly all actives have a fitted effect of over 45% in size). A digest of the protocol: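 Luminescence from CellTiter-Glo, read after a 30 min room-temperature incubation, gives cell viability of SBE-bla HEK 293T cells treated 5 hr with compounds at 37 C.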
Assay [14] can be described thus: qHTS assay to identify small molecule agonists of the TGF-beta/Smad signaling pathway (AID 1346859; active = well fitted activation curve with a large enough effect in the signal ratio in the repeat runs, not every such curve was filed as active; the % refers to the signal ratio; also: series mostly up to about 77 µM). The procedure, abridged: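 Each well held 4,000 SBE-bla HEK 293T cells incubated overnight before compound addition; 5 hr later the cleavable FRET substrate went on for 2 hr at room temperature, and fluorescence was read at two emissions.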
The target of assay [15] is Thyrotropin-releasing hormone receptor (Homo sapiens) (UniProt P34981). Description: qHTS assay to identify small molecule antagonists of the thyrotropin-releasing hormone receptor (TRHR) signaling pathway (AID 1346877; active = well fitted inhibition curve with a large enough effect in the repeat runs, not every such curve was filed as active; also: series mostly up to about 51 µM). A digest of the protocol: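 TRHR-expressing HEK293 cells loaded with calcium dye for 2 h at 37 C; compounds pre-incubated 5 min at room temperature before TRH challenge at 1 nM final. Intracellular calcium fluorescence read kinetically for 3 min; 15 concentrations in triplicate.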
Thyrotropin-releasing hormone receptor (Homo sapiens), sequence (P34981 whole entry, looked up): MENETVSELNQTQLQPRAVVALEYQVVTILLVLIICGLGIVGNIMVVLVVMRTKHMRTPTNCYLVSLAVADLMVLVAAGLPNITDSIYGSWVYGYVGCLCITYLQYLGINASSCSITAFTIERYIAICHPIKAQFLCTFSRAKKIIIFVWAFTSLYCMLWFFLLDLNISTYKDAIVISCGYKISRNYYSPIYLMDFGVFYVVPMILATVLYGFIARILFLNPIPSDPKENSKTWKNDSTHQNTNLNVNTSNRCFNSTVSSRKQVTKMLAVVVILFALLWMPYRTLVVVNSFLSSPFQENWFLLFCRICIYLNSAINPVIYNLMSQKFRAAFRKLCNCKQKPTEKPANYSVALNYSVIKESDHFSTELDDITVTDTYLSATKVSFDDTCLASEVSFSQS

The target is the same in assay [16]. Description: qHTS assay to identify small molecule agonists of the thyrotropin-releasing hormone receptor (TRHR) signaling pathway (AID 1346891). Also: series mostly up to about 58 µM. The procedure, abridged: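 Screening of agonists relied on calcium signalling in HEK293 cells expressing human TRHR: dye loading 2 h at 37 °C preceded compound addition and a 3-min fluorescence time course.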
The nature of assay [17]: qHTS assay to identify small molecule agonists of the estrogen receptor alpha (ER-alpha) signaling pathway in the presence of an antagonist - cell viability counter screen (AID 1259386; active = well fitted curve in the direction sought with a large enough effect in the repeat runs; an effect the other way counts as inactive or inconclusive;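 also: cells exposed to compounds for 22 h at 37 °C before the viability read; nearly all actives have a fitted effect of over 30% in size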; also: potency is read from the fitted curve at half-maximal effect; as to activity change, negative = cytotoxicity: series mostly up to about 92 µM). The procedure, abridged:
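Cell viability in VM7Luc4E2 cells (endogenous full-length ER-alpha) measured by CellTiter-Fluor fluorescence in the same wells as the luciferase screen. Cells pre-cultured 5 days in charcoal-stripped serum, then treated 22 h with compounds at 15 concentrations plus 10.0nM ICI-182,780.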

Assay [18] can be described thus: qHTS assay to identify small molecule agonists of the progesterone receptor (PR) signaling pathway - cell viability counter screen (AID 1346799). Also: nearly all actives have a fitted effect of over 45% in size. Also: potency is read from the fitted curve at half-maximal effect. The procedure, abridged:
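Here, 3,000 PR-UAS-bla HEK293T cells per well were treated with compounds for 16 hr after a 6 hr preincubation at 37C and 5% CO2; cell viability is the CellTiter-Glo luminescence signal.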

In assay [19] the target is Estrogen receptor beta (Homo sapiens) (UniProt Q92731). Description: qHTS assay to identify small molecule antagonists of the estrogen receptor beta (ER-beta) signaling pathway (AID 1259378; active = well fitted inhibition curve with a large enough effect in the signal ratio in the repeat runs, not every such curve was filed as active; the % refers to the signal ratio). A digest of the protocol: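 ER-beta-UAS-bla HEK293T cells in 2% charcoal-stripped FBS medium treated with compound plus 1nM final 17-beta-estradiol for 16 hr at 37C. Beta-lactamase reporter read by FRET substrate fluorescence after 2 hours at room temperature.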

Assay [20] concerns the target Androgen receptor (Homo sapiens) (UniProt P10275). Description: qHTS assay to identify small molecule agonists of the androgen receptor (AR) signaling pathway in the presence of an antagonist (AID 1259381). Also: nearly all actives have a fitted effect of over 15% in size. A digest of the protocol: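 MDA-kb2 cells carrying MMTV-luciferase (AR/GR responsive), 3,000 cells/well, co-treated with 3.0 uM nilutamide final. Compounds at 15 concentrations, 16 hr at 37C without CO2. Luciferase luminescence read after 30 min with ONE-Glo.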
% is scaled to controls: 0 for no effect and ±100 for the full control effect.

Thyrotropin receptor (Homo sapiens), sequence (P16473 whole entry, looked up): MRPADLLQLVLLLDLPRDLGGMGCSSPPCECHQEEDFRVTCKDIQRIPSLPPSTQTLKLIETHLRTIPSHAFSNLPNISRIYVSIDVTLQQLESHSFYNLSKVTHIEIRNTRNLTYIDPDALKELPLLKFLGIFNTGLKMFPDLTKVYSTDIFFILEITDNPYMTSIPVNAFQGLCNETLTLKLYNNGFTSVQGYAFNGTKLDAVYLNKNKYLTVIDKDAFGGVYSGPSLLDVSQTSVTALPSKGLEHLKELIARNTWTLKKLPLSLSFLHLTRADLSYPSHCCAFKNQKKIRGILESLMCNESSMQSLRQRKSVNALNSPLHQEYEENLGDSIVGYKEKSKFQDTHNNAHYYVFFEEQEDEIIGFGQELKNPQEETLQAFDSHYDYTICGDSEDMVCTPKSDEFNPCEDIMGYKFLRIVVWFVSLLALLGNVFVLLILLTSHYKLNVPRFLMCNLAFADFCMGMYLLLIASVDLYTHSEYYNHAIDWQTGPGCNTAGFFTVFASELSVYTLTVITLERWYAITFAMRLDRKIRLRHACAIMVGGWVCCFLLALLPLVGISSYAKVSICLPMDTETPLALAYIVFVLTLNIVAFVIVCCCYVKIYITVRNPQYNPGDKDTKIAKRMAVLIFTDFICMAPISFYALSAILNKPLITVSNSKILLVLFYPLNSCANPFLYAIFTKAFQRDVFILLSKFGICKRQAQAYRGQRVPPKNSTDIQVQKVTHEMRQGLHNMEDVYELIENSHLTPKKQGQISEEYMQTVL
Progesterone receptor (Homo sapiens), sequence (P06401 whole entry, looked up): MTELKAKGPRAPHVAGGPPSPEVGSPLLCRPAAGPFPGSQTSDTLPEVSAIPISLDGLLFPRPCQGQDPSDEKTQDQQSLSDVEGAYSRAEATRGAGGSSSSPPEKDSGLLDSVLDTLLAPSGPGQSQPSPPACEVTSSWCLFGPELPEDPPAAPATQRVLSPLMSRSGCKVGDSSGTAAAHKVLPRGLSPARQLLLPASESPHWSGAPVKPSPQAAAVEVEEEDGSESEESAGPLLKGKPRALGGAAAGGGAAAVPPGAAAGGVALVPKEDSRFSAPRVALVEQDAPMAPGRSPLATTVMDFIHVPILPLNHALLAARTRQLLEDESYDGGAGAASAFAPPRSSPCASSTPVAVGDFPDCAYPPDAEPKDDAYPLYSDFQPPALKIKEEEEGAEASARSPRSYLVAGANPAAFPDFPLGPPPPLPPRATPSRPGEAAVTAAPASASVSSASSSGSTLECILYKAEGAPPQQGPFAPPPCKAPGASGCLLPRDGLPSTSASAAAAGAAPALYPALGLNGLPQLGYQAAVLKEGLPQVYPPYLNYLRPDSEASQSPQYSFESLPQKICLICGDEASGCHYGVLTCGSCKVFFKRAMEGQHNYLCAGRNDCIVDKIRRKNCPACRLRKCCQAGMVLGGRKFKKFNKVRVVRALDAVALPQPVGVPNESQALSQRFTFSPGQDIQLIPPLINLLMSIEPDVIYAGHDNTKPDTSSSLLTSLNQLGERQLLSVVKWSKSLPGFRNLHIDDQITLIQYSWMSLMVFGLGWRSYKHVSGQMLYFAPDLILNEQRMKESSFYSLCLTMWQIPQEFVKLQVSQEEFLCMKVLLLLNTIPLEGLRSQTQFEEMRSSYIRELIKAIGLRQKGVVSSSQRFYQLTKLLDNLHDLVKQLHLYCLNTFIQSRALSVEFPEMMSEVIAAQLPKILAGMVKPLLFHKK
Estrogen receptor (Homo sapiens), sequence (P03372 whole entry, looked up): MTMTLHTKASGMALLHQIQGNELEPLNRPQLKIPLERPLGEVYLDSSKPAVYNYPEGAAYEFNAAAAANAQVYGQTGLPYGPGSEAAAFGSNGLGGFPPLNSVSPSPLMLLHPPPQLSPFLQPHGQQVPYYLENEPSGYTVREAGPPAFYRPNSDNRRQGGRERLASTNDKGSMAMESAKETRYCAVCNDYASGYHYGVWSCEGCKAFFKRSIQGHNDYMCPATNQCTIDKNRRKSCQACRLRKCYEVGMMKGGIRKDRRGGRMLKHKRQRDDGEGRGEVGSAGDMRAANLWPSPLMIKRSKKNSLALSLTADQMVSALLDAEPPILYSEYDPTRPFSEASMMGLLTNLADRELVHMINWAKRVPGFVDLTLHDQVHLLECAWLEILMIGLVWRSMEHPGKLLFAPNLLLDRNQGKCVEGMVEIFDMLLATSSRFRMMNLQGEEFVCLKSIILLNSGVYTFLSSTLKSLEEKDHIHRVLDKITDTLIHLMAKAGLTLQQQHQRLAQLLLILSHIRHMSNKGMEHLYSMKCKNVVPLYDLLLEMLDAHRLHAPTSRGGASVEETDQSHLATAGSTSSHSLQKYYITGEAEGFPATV
Androgen receptor (Homo sapiens), sequence (P10275 whole entry, looked up): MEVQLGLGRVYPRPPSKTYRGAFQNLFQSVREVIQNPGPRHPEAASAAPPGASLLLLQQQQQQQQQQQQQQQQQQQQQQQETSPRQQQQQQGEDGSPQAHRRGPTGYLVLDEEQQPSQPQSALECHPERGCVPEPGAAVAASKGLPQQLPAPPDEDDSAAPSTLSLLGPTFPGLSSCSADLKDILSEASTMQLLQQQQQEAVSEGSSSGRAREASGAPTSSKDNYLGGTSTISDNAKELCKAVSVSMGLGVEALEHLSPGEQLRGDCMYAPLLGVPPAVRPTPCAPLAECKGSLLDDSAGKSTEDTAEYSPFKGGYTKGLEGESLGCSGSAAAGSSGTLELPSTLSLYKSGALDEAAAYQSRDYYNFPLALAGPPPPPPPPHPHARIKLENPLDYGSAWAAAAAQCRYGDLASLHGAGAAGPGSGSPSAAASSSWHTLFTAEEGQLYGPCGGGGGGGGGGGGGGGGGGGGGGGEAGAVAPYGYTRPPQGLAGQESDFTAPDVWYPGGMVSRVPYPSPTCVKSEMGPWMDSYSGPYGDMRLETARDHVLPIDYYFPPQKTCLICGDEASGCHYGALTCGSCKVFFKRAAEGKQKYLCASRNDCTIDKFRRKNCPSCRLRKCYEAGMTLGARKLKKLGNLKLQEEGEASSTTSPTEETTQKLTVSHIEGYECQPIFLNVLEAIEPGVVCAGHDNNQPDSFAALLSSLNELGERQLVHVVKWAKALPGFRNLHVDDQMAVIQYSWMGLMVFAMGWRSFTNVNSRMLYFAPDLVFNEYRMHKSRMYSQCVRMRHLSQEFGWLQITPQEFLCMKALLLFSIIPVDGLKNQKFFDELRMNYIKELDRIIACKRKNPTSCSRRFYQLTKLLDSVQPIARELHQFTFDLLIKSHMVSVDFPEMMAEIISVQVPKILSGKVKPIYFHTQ

For `NC(N)=NCCC[C@H](N)C(=O)O`, the activity change, negative = inhibition in [1] is 18.9% [at 8.39 µM]; in [8], -0.191% [at 8.39 µM]; in assay [10], 7.3% [at 8.39 µM]. Besides, the activation in assay [2] was -0.985% [at 8.39 µM]; in assay [6], -0.001% [at 8.39 µM]; in assay [9], -0.127% [at 8.39 µM]; in assay [14], 2.75% [at 6.97 µM]; in [16], 0.134% [at 5.23 µM]. Also, the activity change, negative = cytotoxicity was 2.11% [at 8.39 µM] in assay [3]; 6.72% [at 8.39 µM] in assay [4]; 6.28% [at 8.39 µM] in assay [5]; -0.687% [at 8.39 µM] in assay [11]; 6.19% [at 6.97 µM] in [13]. In assay [7], the cAMP activity change was -11% [at 8.39 µM, active compounds read high]. In [12], the viability change, negative = cytotoxic is 7.48% [at 6.97 µM]. Moreover, in assay [15], the activity, negative = inhibition was -3.14% [at 4.65 µM].

As for `CN(C)CCN(Cc1ccccc1)c1ccccn1`, the Potency result in assay [1], in [2], in assay [3], in assay [5], in assay [6] and in assay [7] was “inactive” in each case. For the same compound, the Potency entry in [8], in assay [14] and in assay [16] was “inactive” throughout. Further, the outcome in assay [13] and in [15] was inactive.

Consider `CCCCOC(=O)CCCCCCCC(=O)OCCCC`, for which the Potency entry in assay [1], in [2], in assay [3], in [4], in assay [5] and in [7] was “inactive” each time. In addition, the Potency result in [8], in assay [17], in assay [9], in [10], in assay [11] and in [18] was “inactive” each time. Also, the Potency entry in assay [12] and in assay [14] was “inactive” throughout. In assay [13], the outcome was inactive.

In the case of `O=C(O)c1ccc(S(=O)(=O)O)cc1C(=O)O`, the Potency entry in assay [1], in [2], in assay [3], in [4], in [5] and in assay [6] was “inactive” each time. For the same compound, the Potency result in [7], in assay [8], in assay [17], in assay [9], in assay [11] and in assay [18] was “inactive” in each case. The Potency result in assay [12] and in assay [16] was “inactive” throughout. Further, the compound was called inactive in assay [13] and in assay [15].

For `CN(Cc1ccc(C(C)(C)C)cc1)Cc1cccc2ccccc12`, the Potency entry in assay [1], in [2], in [3], in assay [6], in [17] and in assay [10] was “inactive” throughout. For the same compound, the Potency result in assay [14] was “inactive”. Moreover, the Potency was 26.6 µM (active) in assay [4], 23.7 µM (active) in assay [5] and 10.6 µM (active) in [18]. For the same compound, the outcome in [13] and in assay [15] was inactive.

With `COS(=O)(=O)C(F)(F)F`, the Potency in assay [1] is 14.3 µM (active). Moreover, the Potency result in assay [2], in assay [3], in [4], in [5], in assay [6] and in [7] was “inactive” throughout. Also, the Potency entry in assay [8], in [17], in [9], in assay [12], in assay [14] and in assay [16] was “inactive” throughout. The outcome in assay [13] and in [15] was inactive.

Take `COc1cc(C(=O)OCCCN2CCCN(CCCOC(=O)c3cc(OC)c(OC)c(OC)c3)CC2)cc(OC)c1OC`: the results for the Potency in assay [1], in assay [4] and in assay [17] were 6.68 µM (active), 23.7 µM (active) and 13.3 µM (active), respectively. The Potency entry in assay [2], in [19], in assay [20], in [5], in assay [6] and in [7] was “inactive” in each case. For the same compound, the Potency entry in assay [8], in assay [10], in assay [11], in assay [18], in [12] and in assay [14] was “inactive” throughout. In addition, the Potency entry in assay [16] is “inactive”. For the same compound, the call in assay [13] and in assay [15] was inactive.

As to `c1ccc(C(O[C@H]2CCCN(CCc3ccc4c(c3)OCO4)C2)c2ccccc2)cc1`, the Potency result in assay [1], in assay [2], in assay [3], in assay [5], in assay [6] and in assay [7] was “inactive” throughout. Further, the Potency entry in [8], in assay [9], in assay [11], in [12] and in assay [16] was “inactive” throughout. For the same compound, the result in [13] and in [15] was inactive.
